Measured values reported in ChEMBL document CHEMBL3988442, “University of Dundee, Small-Polar-MMV Screening Library” (2021).

Legend:
[1] = biological target: T1, Aspartate--tRNA(Asp/Asn) ligase (Mycobacterium tuberculosis (strain ATCC 25618 / H37Rv)) (UniProt P9WFW3); experiment: Assay for Asp RNA synthetase-1 from Mycobacterium tuberculosis; type: functional; parameters: scale not given: direction of the effect not stated beside the values; conditions: 30 µM; further: in the data most compounds retested in dose-response had high values
T1 sequence (whole entry): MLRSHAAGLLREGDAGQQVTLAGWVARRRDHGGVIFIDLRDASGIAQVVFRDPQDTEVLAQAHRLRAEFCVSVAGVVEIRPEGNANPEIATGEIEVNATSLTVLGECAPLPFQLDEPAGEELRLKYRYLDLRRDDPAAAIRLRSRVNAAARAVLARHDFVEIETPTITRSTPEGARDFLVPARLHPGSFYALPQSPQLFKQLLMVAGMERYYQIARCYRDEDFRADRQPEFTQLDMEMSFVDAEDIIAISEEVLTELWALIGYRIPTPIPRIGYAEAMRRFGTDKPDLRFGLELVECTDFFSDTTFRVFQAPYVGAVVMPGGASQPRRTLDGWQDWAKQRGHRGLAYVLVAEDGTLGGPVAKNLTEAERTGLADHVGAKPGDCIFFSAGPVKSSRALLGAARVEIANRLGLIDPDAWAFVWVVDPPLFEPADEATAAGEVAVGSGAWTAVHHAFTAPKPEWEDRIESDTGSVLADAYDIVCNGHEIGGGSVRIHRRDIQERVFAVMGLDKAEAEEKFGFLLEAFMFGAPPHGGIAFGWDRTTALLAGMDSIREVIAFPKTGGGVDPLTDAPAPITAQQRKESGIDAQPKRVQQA

[2] = biological target: Shiga toxin 2 (Escherichia coli O157:H7) (UniProt P09385+P09386); experiment: E. coli 0.157:H7 Shiga Toxin SOP - stx2 screening assay; type: functional; parameters: scale not given: direction of the effect not stated beside the values; conditions: 30 µM

Structure (SMILES) | Percent Effect [1] | Percent Effect [2]
CN(Cc1noc(C2CC2)n1)C1CCN(Cc2ccncc2)C1 (configuration not stated) | -0.189% | -32.1%
Cc1noc(C2CCCN(C(=O)c3ccc(Br)o3)C2)n1 (configuration not stated) | -2.54% | -8.47%
Cc1cnn(CC2CCCN2CC(=O)Nc2cc(C)nn2C)c1 (configuration not stated) | 0.972% | -20.9%
c1ccc(-n2ccnc2)c(CNCC2CNc3ccnn3C2)c1 (configuration not stated) | -5.71% | -13.1%
c1cnn(Cc2nnc3n2CCCN(CC2CCOCC2)C3)c1 | 2.52% | 18.5%
CC(NC(=O)COc1ccc(F)cc1)c1nnc2n1CCCCC2 (configuration not stated) | 8.46% | 13.1%
O=C(c1cnc(-c2ccco2)s1)N1CCCC1Cn1cccn1 (configuration not stated) | -5.14% | -4.37%
COCc1ccccc1CNc1nnc(C)c(C)c1C#N | 7.84% | 29.7%
O=C(Nc1nncs1)NC1CCOc2ccccc21 (configuration not stated) | 5.22% | -45.8%
O=C1CC(c2ccsc2)c2sc(C(=O)O)c(-c3ccccc3)c2N1 (configuration not stated) | 1.95% | 17.4%
CC(=O)N1C[C@@H](c2ccsc2)[C@@H]2CN(Cc3cccc(Cl)c3)CC[C@@H]21 | -0.368% | -9.53%
CC(C)(C)c1ccc(C2(C(=O)NCCS(N)(=O)=O)CC2)cc1 | 13.3% | -15.1%
Cc1ncsc1C(=O)NCc1cccs1 | -1.72% | 1.3%
Cc1ccc([C@@H]2CN(C(=O)c3ccc[nH]3)C[C@H]2NC(=O)C2CC2)cc1 | -1.93% | 3.8%
CC(C)c1ncc2c(n1)CN(Cc1cccc(OCC(N)=O)c1)CC2 | 3.81% | 12.8%
CC(=O)N1CCC(C(=O)NCCN2CCCCC2)CC1 | -0.501% | -3.32%
CCOCC1CC2(CCN(Cc3ccccn3)CC2)CO1 (configuration not stated) | 0.869% | -0.96%
Cc1ccc(C(=O)N(C)Cc2cscn2)c(=O)[nH]1 | 0.749% | 8.36%
O=C(c1ccc(OCC2CC2)nc1)N1CCCC(n2ccnc2)C1 (configuration not stated) | -9.61% | -43.4%
C[S+]([O-])c1nncn1CC(=O)c1ccc2c(c1)CCO2 (configuration not stated) | 3.29% | -38.1%
Cc1noc(C(C)C)c1C(=O)NCC(c1ccsc1)N(C)C (configuration not stated) | 3% | -2.68%
CCc1nc2n(n1)CC(NCC(=O)Nc1cc(C)on1)CC2 (configuration not stated) | -3.4% | 3.33%

Structure (SMILES) | Percent Effect [1] | Percent Effect [2]
Cc1ncnc2c1CCN(Cc1ccc3c(c1)OCO3)CC2 | -0.729% | -19.3%
CCN(C(=O)CN(C)C(c1cccc(F)c1)c1ccccn1)C1CC1 (configuration not stated) | -2.49% | 8.33%
CC(C)NC(=O)N1CCN(S(=O)(=O)C2CC2)CC2(CNC(=O)C2)C1 (configuration not stated) | -2.4% | -12.6%
Cc1nnc2n1CCN(CCOc1ccccc1)C2 | -6.3% | -21.5%
CCc1nccn1C1CCCN(C(=O)c2ccc3[nH]c(=O)[nH]c3c2)C1 (configuration not stated) | -9.98% | -46.4%
O=C(NC[C@H]1OC[C@@H]2CCN(Cc3ccco3)C[C@@H]21)c1ccsc1 | -1.14% | 4.74%
C=Cc1ccc(C(=O)N2CCCC(Nc3ccc(F)cc3)C2)cc1 (configuration not stated) | -0.502% | -4.33%
c1ccc(OCCCN2CCN(c3ccc4nncn4n3)CC2)cc1 | -0.637% | -81.9%
Cn1ncc2c(=O)[nH]c(CN3CCCC3Cc3ccccc3)nc21 (configuration not stated) | 2.98% | 35.6%
CO[C@@H]1CC[C@H]2[C@H]1OCCN2C(=O)c1ccc(C)o1 | 2.26% | -16.7%
COc1cccc(-c2nc(C)c(C(=O)NC(CO)CCSC)s2)c1 (configuration not stated) | -3.69% | -34.8%
Cc1cc(N2CCCN(C(=O)Cc3ccc(O)c(Cl)c3)CC2)ccn1 | 1.92% | -29.5%
Cn1cnnc1C1CCCN(C(=O)NCCOc2ccccc2)C1 (configuration not stated) | -4.29% | -30.2%
O=C(c1ccc[nH]1)N1CCc2c(COCC3CC3)cncc2C1 | -0.626% | 1.55%
Cc1nn(C)c(N(C)C)c1CNCC(O)c1ccccc1 (configuration not stated) | -4.11% | -17.5%
Clc1ccc(CN2CCCC(Cn3cncn3)C2)c2ncccc12 (configuration not stated) | 2.62% | -50.6%
Cc1ccc(OCC(O)CN2CCC(Cn3cccn3)CC2)cc1 (configuration not stated) | -1.46% | -51.7%
Cc1ccc(CN2CCc3c(C(=O)N(C)C)nn(C)c3C2)s1 | 1.82% | 3.56%
CCOc1ccc(CC(=O)N2CCN(c3nccn3C)CC2)cc1 | 5.09% | -64.2%
Cc1cn2c(n1)CCC(NC(=O)c1ccc(CS(C)(=O)=O)o1)C2 (configuration not stated) | -4.46% | 10.6%
Cc1cccc(C(=O)N2CCN(S(C)(=O)=O)[C@@H](C)C2)c1C | -3.1% | -11.5%
C[S+]([O-])c1nncn1CC(=O)c1ccc(Cl)c(Cl)c1 (configuration not stated) | 1.03% | -25.1%

Structure (SMILES) | Percent Effect [1] | Percent Effect [2]
CN(C)C(=O)N1C[C@H]2CCC[C@@]2(COc2ccccn2)C1 | 3.31% | 10.3%
COc1ccc2nnc(CCCC(=O)NCc3cccn3C)n2n1 | -1.89% | -44.7%
O=C(Nc1ccccc1F)N(CCO)Cc1ccsc1 | -3.39% | 20.3%
COCc1c(C(=O)O)nnn1Cc1cccc(C(F)(F)F)c1 | -5.23% | -31%
CC[C@@H](CO)NC(=O)c1coc(COc2ccc(OC)cc2)n1 | 6.33% | -5.46%
COc1ccccc1[C@@H]1CN(Cc2cc(C(C)(C)C)[nH]n2)C[C@H]1C(=O)O | 1.28% | -6.54%
C=C1c2ccccc2C(=O)N1CCC(=O)N1CCNC(=O)C1 | -2.35% | 25.2%
COCCN1CC[C@@H]2OC[C@H](C(=O)NCc3cccs3)C[C@@H]2C1 | 2.37% | -14.7%
COCCN1C[C@@H]2CCCO[C@@H]2[C@H](N(C)Cc2ccco2)C1 | 0.0735% | -6.84%
CCC(CC)c1cc(CNC(=O)N2CCOCC2CC)on1 (configuration not stated) | -2.19% | 9.7%
CC1CN(C(=O)c2ccn(-c3cccc(Cl)c3)n2)CCO1 (configuration not stated) | -3.19% | -15%
Cc1cc(C)n(CCC(=O)N2CCC(c3nc(C(C)C)no3)CC2)n1 | 2.47% | -18.2%
CN(C)C(=O)C1CN(Cc2cscn2)CCN(S(C)(=O)=O)C1 (configuration not stated) | 0.521% | -12.3%
Cc1cccc2[nH]c(C3CCN(C(=O)c4ccnn4C)CC3)nc12 | -0.0892% | -69.6%
CCn1c(C2CCCN(Cc3nccn3CCOC)C2)nn(C)c1=O (configuration not stated) | 4.25% | 5.34%
Cc1ccc(-c2nc(CN3CCCC(Cn4cncn4)C3)no2)cc1 (configuration not stated) | 1.64% | -11.2%
O=C(NCCNc1ncccn1)N(Cc1ccc(F)cc1F)C1CC1 | -3.51% | 12.1%
CCN(Cc1nc2c(cnn2C)c(=O)[nH]1)c1cccc(F)c1 | 1.24% | -7.65%
O=C(c1ccc(F)cc1)N1C[C@@H]2OCCN(c3ncccn3)[C@@H]2C1 | -0.874% | -4.11%
C1CC(CN2CCOCC3(CCN(C4CCOCC4)C3)C2)CCO1 (configuration not stated) | 3.19% | -4.37%
Cc1ccc(C)n1-c1ccc(C(=O)NCCNc2ncccn2)cc1 | 5.76% | 7.86%
CN(C)C(=O)c1ccc2c(c1)N(C)C(CC(=O)NCc1ccno1)CO2 (configuration not stated) | -2.42% | -9.52%

Structure (SMILES) | Percent Effect [1] | Percent Effect [2]
c1cnnc(N2CCCC(NCc3ccc(-n4cccn4)cc3)C2)c1 (configuration not stated) | -2.36% | 11%
CCCC1(CO)CCCN(c2ncccc2F)C1 (configuration not stated) | 0.836% | -7.35%
c1csc(-c2nc(CN3CCCC3Cn3cncn3)co2)c1 (configuration not stated) | 3.68% | -0.336%
COCCCn1c(CN2CCCC(O)C2)cnc1S(=O)(=O)C1CCCC1 (configuration not stated) | 4.61% | -11.3%
O=C(NC1CCCC1)NC1CCC(C(=O)N2CCSCC2)CC1 (configuration not stated) | 1.78% | -37.4%
Cc1ccc(C(C)NC(=O)Nc2ccccc2CN2CCOCC2)o1 (configuration not stated) | -6.02% | 17.3%
Cc1cc(C(=O)N2CCN(C(=O)Cc3ccccn3)CC2)c(C)s1 | 2.55% | 7.06%
COc1ccc(C(C)NC(=O)NCCCn2cncn2)cc1F (configuration not stated) | 7.3% | -14.5%
COc1cccc(-n2nnc(C(=O)N3CCNC(=O)C3)c2C)c1 | -6.06% | -7.95%
O=C(c1cccnc1)N1CC[C@H](OCC2CC2)[C@@H]1Cc1cccnc1 | 3.76% | -13.7%
CC(C#N)CSc1ccccc1NCC(=O)NCc1ccccc1 (configuration not stated) | -8.08% | 21.2%
O=C(NCCCNc1ccccc1)c1scnc1Cl | -0.926% | -10.4%
Cc1cccc(OCCC(=O)N2CCN(S(=O)(=O)N(C)C)CC2)c1C | -1.74% | -7.47%
CCc1noc(C2CCN(C(=O)CCn3nc(C)cc3C)CC2)n1 | 8.14% | -32.8%
c1ccc(Oc2cc(CNCC3CNc4ccnn4C3)ccn2)cc1 (configuration not stated) | -8.46% | -36.5%
Cc1cnn(CCNCc2ccccc2Oc2cccnc2)c1 | 10.1% | -15.5%
CNc1cc2c(nn1)CCN(C(=O)c1ccoc1)C2 | 0.663% | 28.5%
CCc1nnc2n1CCN(CCS(=O)(=O)c1ccccc1)C2 | -3.04% | 8.79%
COc1ccc(NC(=O)N2CCCC2c2ccco2)cc1OC (configuration not stated) | 1.24% | -11.9%
COc1ncccc1C(=O)N1CCn2c(COCC3CC3)cnc2C1C (configuration not stated) | -2.76% | 6.35%
